About 3,000 (0.83%) of roughly 360,000 compounds were called active. This is one part of a sample in which actives are shown more often than they occur. Rule as the data show it: active = inhibition above about 38%; inactive = the rest.
Each compound was assayed against G-protein coupled receptor 183 (Homo sapiens) (UniProt P32249) (assay: blockers of oxysterol-driven EBI2 arrestin signaling – cell-based, luminescence, 7a,25-OHC stimulation, uHTS, primary screen (AID 651636;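 also: enzyme fragment complementation signal reports receptor beta-arrestin coupling in cells; 0% = agonist plus DMSO wells and 100% = wells without agonist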)). Settings: EBI2 beta-arrestin recruitment, 7a,25-OHC stimulated, at 5 µM, active compounds read high.
Chain of G-protein coupled receptor 183 (Homo sapiens) (P32249 whole entry, looked up, the tested form may be a part): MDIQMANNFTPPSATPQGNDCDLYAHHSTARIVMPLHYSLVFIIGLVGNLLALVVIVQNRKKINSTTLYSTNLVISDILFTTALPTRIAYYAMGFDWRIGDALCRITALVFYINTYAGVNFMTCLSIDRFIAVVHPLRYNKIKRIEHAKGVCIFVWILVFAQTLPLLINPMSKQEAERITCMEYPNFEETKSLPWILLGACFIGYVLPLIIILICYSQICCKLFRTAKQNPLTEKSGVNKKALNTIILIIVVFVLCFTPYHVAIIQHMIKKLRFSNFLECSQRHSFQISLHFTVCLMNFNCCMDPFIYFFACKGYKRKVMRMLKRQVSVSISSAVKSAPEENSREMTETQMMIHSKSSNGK

inhibition, active:
CC(C)Cc1ccc(-c2cc3nc(NCc4cccc(Cl)c4)ccn3n2)cc1 47.4%
O=C(CCNS(=O)(=O)c1ccccc1)NCCSc1ccc(Br)cc1 51.2%
COc1ccc(C(c2nnnn2C2CCCC2)N2CCN(C/C=C/c3ccccc3)CC2)cc1 (stereo not drawn) 54.1%
O=C(NNc1c2ccccc2nc2ccccc12)c1cc2ccccc2cc1O 44.6%
Oc1c(CN2CCN(c3ccc(F)cc3)CC2)cc(Cl)c2cccnc12 54.1%
Cc1cccc(NC(=O)c2nc(S(=O)(=O)Cc3ccccc3)ncc2Cl)c1 66%
COc1cccc(NC(=O)Cn2c3ccc(F)cc3c3nc4n(c(=O)c32)CCS4)c1 80.8%
Cc1ccc(SCC(=O)N2CCN(c3ccc(F)cc3)CC2)cc1 62.9%
COc1ccccc1N1CCN(C(=O)c2cc(=O)c3cc(C)cc(C)c3o2)CC1 72.9%

inhibition, inactive:
COCCCN(C(=O)Cn1ncc2c(=O)oc3ccc(C)cc3c21)C(C)c1ccncc1 (stereo not drawn) -3.25%
CCOc1ccc(N(CC(=O)OC)S(=O)(=O)c2c(C)noc2C)cc1 1.12%
N#C/C(=C\c1ccccc1)c1n[nH]c(Cn2cncn2)n1 -5.28%
COc1cc(NC(=O)COC(=O)CSc2ccc3ccccc3c2)c(C)cc1[N+](=O)[O-] -6.04%
CN1CCCN(S(=O)(=O)c2ccc3c(c2)OCCO3)CC1 -1.61%
COc1ccc(CN2C(=O)CN=C2Nc2ccc(C)cc2C)cc1 -8.98%
CCOC(=O)N1CCN(C(=O)COC(=O)c2cccc(S(C)(=O)=O)c2)CC1 -8.93%
CN(C)c1nc(=Nc2cccc(Cl)c2)ss1 1.94%
N#CC(=C1SC=CS1)c1nc(-c2ccccc2)cs1 -66.2%
COCCNC(=S)c1ccc(OC)cc1 -12.7%
CCn1c(N)c(Br)c(=O)[nH]c1=O -5.96%
Cc1[nH]c2c(C(=O)N3CCCC(CCC(=O)NCc4ccccc4F)C3)cccc2c1C (stereo not drawn) 2.8%
CC(NC(=S)NC1CCCCC1)C(c1ccccc1)N1CCOCC1 (stereo not drawn) -1.91%
Cc1nnnn1/C(=C\c1ccccc1)C(=O)OCC(=O)N1CC2(C)CC1CC(C)(C)C2 (stereo not drawn) 31.6%
CC(C)c1cc(Cn2c3ccccc3c(=O)n2C(C)Cn2cc(C3CC3)nn2)on1 (stereo not drawn) -7.98%
CC(=O)c1ccc(OCC(=O)N(C)C2CCS(=O)(=O)C2)cc1 (stereo not drawn) -3.69%
CCOC(=O)C1=NN(c2ccc(Cl)cc2)/C(=C/C2=NCCc3cc(OC)c(OC)cc32)S1 6.84%
O=C(NCc1ccccc1)C1CCCN(S(=O)(=O)c2cccs2)C1 (stereo not drawn) -3.94%
Cn1c(N)c(C(=O)COC(=O)C23CC4CC(CC(C4)C2)C3)c(=O)n(C)c1=O -6.77%
Nc1ccn(CC(=O)N2CCN(c3ccccn3)CC2)c(=O)n1 -9.67%
COc1cccc(-c2cnc(OC(C)(C)C)nc2OC(C)(C)C)c1 -3.37%
O=C(Cc1ccccc1)N1CCN(S(=O)(=O)c2ccc([N+](=O)[O-])cc2)CC1 -5.46%
COc1cccc(-c2ccc(SCC(=O)N3CCN(c4ccccc4)CC3)nn2)c1 11.8%
COc1ccc(N2CCN(C(=O)COc3ccc4c(C)cc(=O)oc4c3)CC2)cc1 -7.37%
COC1=C/C(=C/c2c(N)n3nc(CC(=O)N4CCOCC4)sc3nc2=O)C=CC1=O -0.898%
CCN(Cc1ccncc1)C(=O)c1cccc(S(=O)(=O)N2CCOCC2)c1 -5.08%
O=C(COc1ccccc1)Nc1ccc(N2CCN(C(=O)c3cccs3)CC2)cc1 3.87%
O=C(NCCN1CCOC1=O)C1CCC(=O)N(CCc2ccc(Cl)cc2)C1 (stereo not drawn) 5.95%
CC(=O)CCS(=O)(=O)c1ccc(C)c(C)c1 -7.62%
CC1Oc2ccccc2N(Cc2cccnc2)C1=O (stereo not drawn) 2.36%
O=C(Nc1ccc2c(c1)CCC2)c1cccc(S(=O)(=O)N2CCN(c3ccc(F)cc3)CC2)c1 -5.81%
C=CCOc1ccc(/C=C/C(=O)OCC(=O)NC2CCCCCC2)cc1 0.205%
N#Cc1ncc(C(F)(F)F)cc1Oc1cccnc1 -11%
NC(=O)C1(N2CCCCC2)CCN(C(=O)c2ccc(C#Cc3ccccc3)o2)CC1 -2.84%
O=C(NCCNc1ccc([N+](=O)[O-])cc1Cl)c1ccccc1F -4.29%
CCOC(=O)c1nn(-c2cccc(C)c2)cc1C(=O)c1ccccc1 11%
CCC(=C/c1sc2ccc3ccccc3c2[n+]1C)/C=C1\Sc2ccc3ccccc3c2N1C 1.97%
Cc1ccc(-c2cc(C(F)(F)F)n3ncc(C(=O)N4CCCCC4c4cccnc4)c3n2)cc1 (stereo not drawn) 19.8%
CCCCc1ccc(NS(=O)(=O)c2cccc(C(=O)N3CCCN(C)CC3)c2)cc1 -4.46%
COc1ccccc1C(c1nnnn1C(C)(C)C)N1CCN(Cc2ccccc2)CC1 (stereo not drawn) -27.6%
CN(CC(=O)Nc1ccc(Cl)cc1)C(=O)CNC(=O)c1ccc2ccccc2c1 2.02%
CCN1CCN(C(=O)CCN2C(=O)c3ccccc3C2=O)CC1 5.39%
OC[C@@H]1CN(Cc2ccncc2)C[C@H](n2cnc3c(N4CCN(c5ccccc5)CC4)ncnc32)O1 13.5%
COc1ccc(N2CCN(C(=O)c3cccs3)CC2)cc1 -0.686%
CC(C)Oc1ccc(C(=O)NC(C)(C)CO)cc1 -14.5%
Cc1ccc(S(=O)(=O)N2CC3C(=O)C[C@@H](c4ccccc4Cl)N(S(=O)(=O)c4ccc(C)cc4)C3CC2c2ccccc2)cc1 (stereo partly drawn) 17%
Cc1cccc(NS(=O)(=O)c2ccc(C)c(C(=O)NCc3cccnc3)c2)c1 -2.61%
N/C(=N\OC(=O)CCc1ccccc1)c1ccc(Cl)cc1 12.5%
CC(C)C(c1nnnn1C1CCCC1)N1CCN(c2ccccc2F)CC1 (stereo not drawn) 11.7%

Source: PubChem BioAssay AID651636 (Sanford-Burnham Center for Chemical Genomics, 2012)
